Compounds without any hit were thinned out: in the full panel of roughly 83,000, 20% have a hit.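 Compound tested at a single concentration for 48 hours in 96-well plates; a percent growth value below 10 was scored as active.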 Calls of active or inactive are those of the source.
Columns and labels:
Experiment in all cases: NCI-60 one-dose screen, 48 h (100 = growth as untreated, 0 = no growth, -100 = all killed)
Conditions in all cases: 10 µM unless noted
[1] = test system: DU-145 prostate
[2] = test system: K-562 leukemia
[3] = test system: MALME-3M melanoma
[4] = test system: MDA-MB-231 breast
[5] = test system: RXF 393 renal
[6] = test system: SF-268 CNS
[7] = test system: SF-295 CNS
[8] = test system: SF-539 CNS
[9] = test system: UACC-257 melanoma
[10] = test system: M14 melanoma
[11] = test system: HCT-15 colon
[12] = test system: HT29 colon
[13] = test system: SNB-75 CNS
[14] = test system: SNB-19 CNS
[15] = test system: U251 CNS
[16] = test system: PC-3 prostate
[17] = test system: SK-MEL-5 melanoma
[18] = test system: UACC-62 melanoma
[19] = test system: LOX IMVI melanoma
[20] = test system: SK-MEL-28 melanoma

Measured: growth

O=C(CSc1nc2sc3c(c2c(=O)n1-c1ccc(Cl)cc1)CCCC3)Nc1nc(-c2cccc(Br)c2)cs1
inactive: [1] 68.5% | [2] 95.8% | [3] 95.3% | [4] 80.7% | [5] 99.5% | [6] 69.6% | [7] 42.4% | [8] 97.3% | [9] 99.3% | [10] 76.6% | [11] 87.8% | [12] 61.7% | [13] 41.7% | [14] 84.8% | [15] 78.8% | [16] 57.5% | [17] 82.8% | [18] 85.1% | [19] 84.3% | [20] 84.4%

C=C(C)[C@@H]1CC[C@]2(CN)CC[C@]3(C)[C@H](CC[C@@H]4[C@@]5(C)CCCNC(C)(C)[C@@H]5CC[C@]43C)[C@@H]12
active: [1] -53.5% | [2] -56.1% | [3] -70.5% | [4] -79.7% | [5] -87.4% | [7] -59.6% | [8] -31.8% | [10] -77.7% | [11] -92.4% | [12] -85.8% | [13] -27.7% | [14] -58.5% | [15] -89.7% | [16] -10.5% | [17] -9.72% | [19] -98.3% | [20] -28.3%
inactive: [6] 22.9% | [9] 46.3% | [18] 29%

C[C@H]1[C@H](C)CC[C@]2(C(=O)NCC#CCN3CCN(C)CC3)CC[C@]3(C)C(=CC[C@@H]4[C@@]5(C)Cc6c([nH]c7ccccc67)C(C)(C)[C@@H]5CC[C@]43C)[C@H]12
inactive: [1] 73.1% | [3] 61.6% | [4] 63.8% | [5] 84.9% | [6] 82.5% | [7] 106% | [8] 84.8% | [9] 97% | [10] 71.3% | [11] 47% | [12] 19.3% | [13] 90.1% | [14] 83.2% | [15] 64.3% | [16] 69.8% | [17] 88.5% | [18] 101% | [19] 70.9% | [20] 82.3%
active: [2] 1.37%

CCN(CC)c1ccc(C(=O)c2ccccc2)cc1
inactive: [1] 102% | [2] 95.2% | [3] 95.3% | [4] 100% | [5] 111% | [6] 96.9% | [7] 101% | [8] 97.7% | [9] 96.1% | [10] 102% | [11] 105% | [12] 95% | [13] 93.5% | [14] 97.7% | [15] 87.2% | [16] 97.9% | [17] 96.9% | [18] 96% | [19] 100% | [20] 104%

CN(C)CCC(=O)c1ccc([N+](=O)[O-])cc1
inactive: [1] 108% | [2] 114% | [3] 104% | [4] 100% | [5] 108% | [6] 112% | [7] 103% | [8] 96.4% | [9] 108% | [10] 102% | [11] 103% | [12] 96.7% | [13] 90.9% | [14] 107% | [15] 105% | [16] 93.6% | [17] 99% | [18] 98.6% | [19] 111% | [20] 104%

CCCCC[n+]1ccc(SCC(=O)N(C)c2ccc(Oc3ccccc3)cc2)c2ccccc21
inactive: [1] 112% | [2] 25.4% | [3] 84.8% | [4] 110% | [5] 115% | [6] 116% | [7] 91.4% | [8] 107% | [9] 96.2% | [10] 102% | [11] 100% | [12] 101% | [13] 115% | [14] 89.1% | [15] 95.8% | [16] 103% | [17] 95.2% | [18] 75.4% | [19] 102% | [20] 108%

COc1cc(C2=C(c3cn(C)c4ccccc34)COC2=O)cc(OC)c1OC
inactive: [1] 19.9% | [3] 44.5% | [4] 22.5% | [6] 25.8% | [9] 67.4% | [14] 15.5% | [15] 13.8% | [16] 13.3% | [18] 12.6% | [20] 21.3%
active: [2] 6.17% | [5] -21% | [7] -5.22% | [8] -19.7% | [10] -13.9% | [11] 5.39% | [12] 7.04% | [13] -31.3% | [17] 0.365% | [19] 2.86%

COc1ccccc1/C=C1\Oc2cc(OCCN3CCCC3)ccc2C1=O
inactive: [1] 89.2% | [3] 104% | [4] 81.8% | [5] 71.5% | [6] 91.3% | [7] 95.4% | [8] 85.9% | [9] 95% | [10] 77.2% | [11] 39.4% | [12] 14% | [13] 90.5% | [14] 88.9% | [15] 76.1% | [16] 83% | [17] 87.2% | [18] 97.3% | [19] 68.1% | [20] 91.8%
active: [2] -5.04%

O=C(CCN1CCCC1)Nc1ccc2c(Nc3ccc(F)cc3)c3ccccc3nc2c1
active: [1] -46% | [2] 0.179% | [3] -90.1% | [4] -17.2% | [5] 7.89% | [8] -74.5% | [9] -57.1% | [10] -80.7% | [11] -31.9% | [12] 4.15% | [15] -42.1% | [16] 8.99% | [19] -61.2% | [20] -40.8%
inactive: [6] 16.3% | [7] 15.2% | [13] 16.3% | [14] 13.8% | [17] 33.9% | [18] 21.5%

CCOC(=O)c1ccc2c(c1)ncn2-c1ccc(NC(=O)Nc2cccc(C)c2)cc1
inactive: [1] 71.9% | [2] 18% | [3] 96.2% | [4] 52.5% | [5] 84.5% | [6] 95.4% | [7] 57.6% | [8] 49.2% | [9] 94% | [10] 64.5% | [11] 13.6% | [12] 49.1% | [13] 87.6% | [14] 49.8% | [15] 46.1% | [16] 67.4% | [17] 83.2% | [18] 71.3% | [20] 88.7%
active: [19] 5.37%

Brc1ccc(Nc2csc(-c3ccccn3)n2)cc1
inactive: [1] 94.6% | [2] 84.5% | [3] 99.4% | [4] 81.9% | [5] 106% | [6] 90.9% | [7] 88.8% | [8] 95% | [9] 111% | [10] 93.3% | [11] 67.4% | [12] 81.4% | [13] 72.3% | [14] 96% | [15] 101% | [16] 85.3% | [17] 95.4% | [18] 67.1% | [19] 72.1% | [20] 109%

Cc1ccc(NC(C(=O)c2ccccc2)c2ccccc2)cc1 (stereo not given)
active: [3] -2.02%
inactive: [1] 58.2% | [2] 46.5% | [4] 72.4% | [5] 95.2% | [6] 68.6% | [7] 53.2% | [8] 78.4% | [9] 10.5% | [10] 77.6% | [11] 86.4% | [12] 46.9% | [13] 66.3% | [14] 47.9% | [15] 29.7% | [16] 37.6% | [17] 22.1% | [18] 39.1% | [19] 50.5% | [20] 52.8%

COc1cc(/C(C)=C(\c2ccc(Cl)cc2)c2ccc(OCCN3CCCC3)cc2)ccc1F
active: [2] 3.65% | [3] -2.59% | [9] 3.02% | [11] 7.9% | [12] 8.92%
inactive: [1] 69.4% | [4] 56.4% | [5] 69.3% | [6] 76.6% | [7] 75.2% | [8] 73.3% | [10] 18.2% | [13] 84.2% | [14] 79.8% | [15] 46.1% | [16] 53% | [17] 49.9% | [18] 58% | [19] 46% | [20] 69.3%

Cc1ccc(/C=C(/C#N)n2nnc3cccc(F)c32)cc1
inactive: [3] 36.3% | [6] 21.2% | [7] 16.2% | [9] 52.8% | [14] 16.2% | [15] 13.9% | [16] 20.8% | [18] 13.2% | [20] 52.4%
active: [1] -24.9% | [2] 6.48% | [4] -38.5% | [5] -51.4% | [8] -48.1% | [10] -13.6% | [11] 5.46% | [12] 9.94% | [13] -35.7% | [17] -55.2% | [19] -14.7%

COc1cc2nc(-c3ccc(C(F)(F)F)cc3)cc(OCCCN3CCOCC3)c2cc1OC
inactive: [1] 41.5% | [2] 11.5% | [3] 45.2% | [4] 22.1% | [5] 14.5% | [6] 56.1% | [8] 46% | [12] 17.4% | [14] 61% | [15] 42.6% | [16] 42.1% | [20] 42.1%
active: [7] -50.1% | [9] -16.2% | [10] -56% | [11] 7.76% | [13] -9.47% | [17] -33.1% | [18] -26.1% | [19] -82.1%
